{
  "source": "PubChem BioAssay (EPA / NIEHS)",
  "note": "Several values for one entry are separate records, joined by “and”; a condition that tells them apart may be missing. Identical values can stand only once. Results filed as inconclusive are left out. Some structures have more than one record in an assay (separate samples or runs), and their calls can disagree. Activity calls are given as the source filed them. Rule for the calls: active = hit-call score of the fitted dose curve at least 0.9, where 1 is the maximum; inconclusive = response in the unintended direction; inactive = score below 0.9.",
  "data": [
    {"target": "human CYP2J2, CYP2J2 (gene 1573) (UniProt P51589)", "sequence (P51589 whole entry, looked up)": "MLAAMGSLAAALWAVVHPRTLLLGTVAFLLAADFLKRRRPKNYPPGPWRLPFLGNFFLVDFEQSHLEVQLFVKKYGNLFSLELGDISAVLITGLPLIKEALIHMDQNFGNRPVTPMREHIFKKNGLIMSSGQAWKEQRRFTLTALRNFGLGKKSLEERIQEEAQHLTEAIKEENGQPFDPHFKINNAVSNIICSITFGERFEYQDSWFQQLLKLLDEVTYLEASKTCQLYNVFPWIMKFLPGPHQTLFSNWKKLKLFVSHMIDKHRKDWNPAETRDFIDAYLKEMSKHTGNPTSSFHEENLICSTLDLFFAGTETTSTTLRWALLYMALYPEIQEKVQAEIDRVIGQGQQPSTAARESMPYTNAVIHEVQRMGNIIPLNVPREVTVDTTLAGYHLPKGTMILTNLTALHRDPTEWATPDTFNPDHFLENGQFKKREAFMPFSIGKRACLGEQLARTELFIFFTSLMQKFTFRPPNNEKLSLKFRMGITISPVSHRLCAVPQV", "assay": "NVS_ADME_hCYP2J2: NovaScreen (NVS) CYP450-related Enzyme Activity (ADME) Assay for human CYP2J2 (AID 2283106)", "experimental": "NVS_ADME_hCYP2J2 is a biochemical, single-readout assay that uses extracted gene-proteins in a cell-free assay. Measurements were taken 1 hour after chemical dosing in a 96-well plate.NVS_ADME_hCYP2J2 is one of one assay component(s) measured or calculated from the NVS_ADME_hCYP2J2 assay. It is designed to make measurements of enzyme activity, a form of enzyme reporter, as detected with fluorescence intensity signals by Fluorescence technology.Data from the assay component NVS_ADME_hCYP2J2 was analyzed into 1 assay endpoint. This assay endpoint, NVS_ADME_hCYP2J2, was analyzed in the positive analysis fitting direction relative to Acetonitrile as the negative control and baseline of activity. Using a type of enzyme reporter, loss-of-signal activity can be used to understand changes in the enzymatic activity as they relate to the gene CYP2J2. Furthermore, this assay endpoint can be referred to as a primary readout, because this assay has produced multiple assay endpoints where this one serves a enzymatic activity function. To generalize the intended target to other relatable targets, this assay endpoint is annotated to the cyp intended target family, where the subfamily is xenobiotic metabolism.\nBinding assays used specific radioligands (tritiated, iodinated) with non-radioactive competitive displacement ligands in agonist or antagonist protocols (as indicated) and various reference compounds and inhibitors to titrate specific binding to receptors and transporters. Most enzyme assays (CYPs, kinases, phosphatases, proteases, HDACs) used recombinant protein and specific substrates (fluorescence mostly, some colorimetric and radioactive) and inhibitors, followed by a biochemical separation of substrate and product. All assays for the biochemical HTS were initially run in duplicate at a single concentration (10 uM for CYP450 assays and 25 uM for all others). Assay-chemical combinations meeting a pre-defined threshold (e.g., 30% inhibition and other criteria defined below) were then run in singleton concentration-response format with maximum concentration of 20 uM for CYPs and 50 uM for all others. Each assay was run with positive and negative controls, and concurrent controls on every plate. The follow-up (secondary) screen tested active chemical-pairs in concentration series, as well as a few additional assays not tested in the primary screen, some selected negative inactives, and several cases re-run in the concentration series for confirmatory purposes.", "values": [
      {"molecule": "CCSC(=O)N(CC(C)C)CC(C)C", "AC50": "1.4 µM (active)"},
      {"molecule": "CCN(CC)CCOc1ccc(C(=C(Cl)c2ccccc2)c2ccccc2)cc1", "outcome": "inactive", "AC50": "4.08 µM (active) and 7.21 µM (active)"},
      {"molecule": "CCOC(=O)NCCOc1ccc(Oc2ccccc2)cc1", "outcome": "inactive"},
      {"molecule": "Cc1nn(C)c(Oc2ccccc2)c1C=NOCc1ccc(C(=O)OC(C)(C)C)cc1", "AC50": "5.24 µM (active)"},
      {"molecule": "Oc1ccc(C(c2ccc(O)cc2)C(Cl)(Cl)Cl)cc1", "AC50": "2.99 µM (active)"},
      {"molecule": "O=c1c(-c2ccc(O)cc2)coc2cc(O)cc(O)c12", "AC50": "979 nM (active) and 1.06 µM (active) and 443 nM (active)"},
      {"molecule": "CCCCOCCOCCOCc1cc2c(cc1CCC)OCO2", "AC50": "0.116 µM (active)"},
      {"molecule": "CC(C)(c1ccc(O)cc1)c1ccc(O)cc1", "AC50": "4.93 µM (active)"},
      {"molecule": "N#CSCSc1nc2ccccc2s1", "AC50": "0.466 µM (active)"},
      {"molecule": "C[C@]12CC[C@@H]3c4ccc(O)cc4CC[C@H]3[C@@H]1CC[C@@H]2O", "outcome": "inactive"},
      {"molecule": "C#CCOC(=O)[C@@H](C)Oc1ccc(Oc2ncc(Cl)cc2F)cc1", "AC50": "0.189 µM (active)"},
      {"molecule": "C=CCOC(Cn1ccnc1)c1ccc(Cl)cc1Cl", "note": "(centres undefined)", "AC50": "0.166 µM (active)"},
      {"molecule": "C#C[C@]1(O)CC[C@H]2[C@@H]3CCc4cc(O)ccc4[C@H]3CC[C@@]21C", "AC50": "878 nM (active) and 2.68 µM (active) and 672 nM (active)"}
    ]}
  ]
}
